Hits are enriched below; roughly 27% of the tested compounds scored in any of these assays.
CYP2C19 act = human CYP2C19 activators, primary screen, biochemical, luminescence; 96,000 tested, under 10 active; Cytochrome P450 2C19 (Homo sapiens), P33261; activation factor at 5 µM; recombinant CYP2C19, luciferin-H EGE luminescence; stronger effect = higher value; 0 = fully inhibited enzyme, 1 = untreated enzyme; AID 1025, 2008;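 active = activation factor of at least 2 at 5 µM in the primary screen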;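 also: 0 = wells with 2.5 mM tranylcypromine and 1 = vehicle-only wells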
EphB4 antag = EphB4-ephrin-B2 interaction antagonists, primary screen, biochemical, TNYL-RAW peptide probe, fluorescence polarization. Ephrin type-B receptor 4 (Homo sapiens), P54760. EphB4 LBD / TNYL-RAW-Alexa532 peptide. inhibition, % at 7 µM. actives 0.15% (n = 97,000);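 active = inhibition above the screen-wide mean inhibition plus 3 SD, cut at about 15% in these data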;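 also: 0% = DMSO wells and 100% = excess unlabeled TNYL-RAW peptide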
CYP2C19 inhib = blockers of cytochrome P450 2C19 activity – biochemical, luminescence, ADME assay, primary screen; CYP2C19 Supersomes, luciferin-H EGE luminescence, 30 min; inhibition, % at 5 µM; actives 21% (n = 96,000);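 active = CYP2C19 inhibition above a set limit at 5 µM in the primary screen, cut at about 50% in these data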;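 also: plate controls were negative control wells for no effect and 2.5 mM tranylcypromine positive control for full effect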
CYP2C9 activ = human CYP2C9 activators, primary screen, biochemical, luminescence | Cytochrome P450 2C9 (Homo sapiens), P11712 | recombinant CYP2C9, luciferin-H conversion; stronger effect = higher value; factor 1 = untreated enzyme, 0 = blocked | activation factor at 5 µM | actives 1.4% (n = 96,000) | AID 1024, 2008;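 active = activation factor of 2 or more for CYP2C9 at a 5 µM dose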;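 also: 0 = sulfaphenazole-blocked wells and 1 = vehicle-only wells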
Target sequence (P11712 whole entry, looked up): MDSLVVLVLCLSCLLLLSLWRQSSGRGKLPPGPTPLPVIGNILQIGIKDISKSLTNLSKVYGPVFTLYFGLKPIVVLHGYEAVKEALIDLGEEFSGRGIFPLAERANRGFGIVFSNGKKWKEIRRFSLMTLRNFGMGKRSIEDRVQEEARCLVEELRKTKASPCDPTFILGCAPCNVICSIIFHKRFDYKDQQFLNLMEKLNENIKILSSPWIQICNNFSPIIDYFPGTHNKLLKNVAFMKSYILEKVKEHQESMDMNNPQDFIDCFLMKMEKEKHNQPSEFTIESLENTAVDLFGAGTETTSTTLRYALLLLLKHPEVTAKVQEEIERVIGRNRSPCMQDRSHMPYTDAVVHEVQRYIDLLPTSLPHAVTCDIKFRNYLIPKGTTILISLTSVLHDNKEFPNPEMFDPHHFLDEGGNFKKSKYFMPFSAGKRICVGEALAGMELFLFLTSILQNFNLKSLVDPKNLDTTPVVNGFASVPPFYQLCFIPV
CYP2C9 inh = blockers of cytochrome P450 2C9 activity – biochemical, luminescence, ADME assay, primary screen; P11712; CYP2C9 Supersomes, luciferin-H conversion; inhibition, % at 5 µM; actives 20% (n = 96,000); AID 777, 2007;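 active = blocking of liver enzyme CYP2C9 beyond about 50% at 5 µM, limit read from the data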
* = called active by the depositor; . = not tested or not shown.

SMILES	CYP2C19 act	EphB4 antag	CYP2C19 inhib	CYP2C9 activ	CYP2C9 inh
Cn1cc(CC(=O)N2CCN(c3ccc(Cl)cc3)CC2)c2ccccc21	0.3	6.0	70.6*	2.1*	-105.2
O=C(CCc1nc2ccccc2[nH]1)Nc1ccc2c(c1)OCO2	0.7	2.5	34.5	0.6	37.4
Cn1cccc1Cc1nnc(SCC(=O)Nc2ccc3c(c2)OCO3)n1CCc1ccccc1	0.4	.	55.4*	0.4	57.3*
CC(=O)Nc1nnc(-c2ccc(Cl)s2)o1	1.1	1.6	-5.0	1.1	-6.5
COC(=O)c1ccc(COc2nc(C)cc(C)c2C#N)o1	0.3	2.1	70.4*	0.8	23.5
CC1CCN(c2ncccc2C(=O)O)CC1	1	3.0	0.0	0.9	11.3
Cc1ccc(Cn2ncc3c(N4CCN(c5ccccc5C)CC4)ncnc32)cc1	0.4	13.5	60.1*	0.3	74.3*
Cc1ccc(CNC(=O)C2CCN(S(=O)(=O)c3c(C)noc3/C=C/c3ccco3)CC2)cc1	0.9	5.8	14.5	0.4	57.2*
COc1cccc(NC(=O)C2CCN(S(=O)(=O)c3ccc4c(c3)OCCO4)CC2)c1	0.6	1.2	37.1	1.5	-45.2
O=C1c2cccc3cccc(c23)C(=O)N1c1ccncc1	.	4.8	.	.	.
CCc1nnc(NC(=O)c2ccc(S(=O)(=O)N(CC)Cc3ccccc3)cc2)o1	1	6.0	-0.1	0	95.1*
CC1CCN(S(=O)(=O)c2ccc(S(=O)(=O)N3CCCN(Cc4ccccc4)C3)cc2)CC1	.	-8.3	.	.	.
COc1ccc(CNC(=O)Nc2cccc3ccccc23)cc1	0.1	1.3	89.3*	1.4	-36.0
C=CCn1c(SCC(=O)N2CCc3ccccc3C2)nc2ccccc2c1=O	0.3	-0.7	74.0*	0.1	94.7*
Cc1ccc(N2C(=O)CC3(CC4C=CC3C4)C2=O)cc1 (configuration not stated)	0.6	-1.7	37.2	0.2	80.9*
COCCN1Cc2cccc(C(=O)Nc3ccc(C)c(C)c3)c2C1=O	1	5.3	3.0	0.6	40.9
Cc1ccc(S(=O)(=O)N2CCN(S(=O)(=O)c3ccc(C)cc3)C2)cc1	0.7	5.4	29.7	0.3	67.9*
O=C(CC1C(=O)N(c2ccc(F)cc2)C(=O)N1Cc1ccccn1)Nc1ccccc1 (configuration not stated)	0.4	6.2	56.0*	0.8	19.0
CCOC(=O)c1ccccc1NC(=O)c1c(F)c(F)c(F)c(F)c1F	0.9	0.9	12.6	1.4	-35.1
O=C(O)COc1cccc(NC(=O)C2CCCO2)c1 (configuration not stated)	1	-6.3	-0.2	1.1	-13.0
COC(=O)CSc1nc(N2CCOCC2)c2c(c1C#N)CC(C)(C)N(C)C2	1	-5.4	4.9	0.4	56.4*
COc1ccc(OC)c(C2C(C(C)=O)=C(O)C(=O)N2CCN2CCOCC2)c1 (configuration not stated)	0.9	2.8	5.1	0.8	21.7
O=S(=O)(c1ccc2oc3ccc(S(=O)(=O)N4CCCC4)cc3c2c1)N1CCCC1	.	-4.2	.	.	.
NS(=O)(=O)c1ccc(CCNC(=O)[C@@H]2CCCN2S(=O)(=O)c2ccccc2F)cc1	1	-3.2	-2.5	0.4	60.7*
O=C(Cn1nnc(-c2ccccc2NC(=O)c2ccco2)n1)Nc1ccccc1	0.7	.	32.3	0.1	92.1*
SMILES	CYP2C19 act	EphB4 antag	CYP2C19 inhib	CYP2C9 activ	CYP2C9 inh
Cc1ccc(N2C(=O)c3ccccc3C2Nc2ccccc2F)nc1 (configuration not stated)	0.6	0.6	40.6	0.8	24.7
O=C(CSc1nnc(-c2cccnc2)n1Cc1ccco1)NCc1ccc2c(c1)OCO2	0.8	-7.1	17.4	0.6	40.2
COCCNC(=O)Cc1ccc(Br)cc1	0.4	.	55.5*	1.1	-7.2
Cc1cccc(NS(=O)(=O)c2cc(C(=O)N3CCc4ccccc4C3)ccc2Cl)c1C	0.6	-7.3	36.4	0.4	57.9*
Cc1ccc(C)c(NC(=O)CSc2n[nH]c(-c3ccncc3)n2)c1	0.3	-0.7	66.1*	0	95.8*
CC(OC(=O)c1nsc(Cl)c1Cl)C(=O)NCc1ccco1 (configuration not stated)	0.3	-2.6	66.6*	0.4	56.2*
O=[N+]([O-])c1ccccc1N/N=C/c1cc2ccccc2nc1Cl	1	-3.4	-4.7	1.1	-10.6
O=S(=O)(c1ccc2oc3ccc(S(=O)(=O)N4CCCCC4)cc3c2c1)N1CCCCC1	1	2.5	4.7	0.3	65.5*
CCc1nc(N)c(C#N)c(-c2ccncc2)c1C	0	-0.5	99.8*	0.3	72.7*
CC(=O)/C=C1/SC(CC(=O)O)C(=O)N1c1ccccc1 (configuration not stated)	.	-3.5	.	.	.
O=C(Nc1cccc(NS(=O)(=O)c2ccc(S(=O)(=O)NC3CC3)cc2)c1)c1ccccn1	0	3.8	98.8*	0	97.4*
CC(C)OC(=O)CC(=O)c1sc2nc3c(cc2c1N)CN(C)CC3	0.9	.	5.7	1	4.5
Cc1ccc(CN2C3=NC(=O)CN3c3ccccc32)cc1	1.2	-2.4	-20.7	1.3	-33.1
O=C1CC(c2ccco2)CC2=C1C=Nc1ccccc1N2 (configuration not stated)	0.4	6.1	63.1*	0.2	76.1*
CN=C1SC(CC(=O)Nc2cc(Cl)ccc2Cl)C(=O)N1C (configuration not stated)	0.4	-1.4	59.8*	0.9	5.8
CCOc1ccc(C2CC(c3ccc(OC)c(OC)c3)n3nc(N)nc3N2)cc1 (configuration not stated)	1	.	2.9	1	4.5
Cc1sc(NC(=O)CSC2=NCCS2)nc1-c1ccccc1	0.6	-3.0	35.5	0.6	41.9
NC(=O)CCn1nc(-c2ccc(Cl)cc2)c2ccccc2c1=O	0.4	-0.6	57.3*	0.7	32.0
CCCCCSc1nnc(C)c(=O)[nH]1	1.1	0.2	-15.0	1	-4.9
CCN1C(=O)c2cccc3c(S(=O)(=O)Nc4c(C)n(C)n(-c5ccccc5)c4=O)ccc1c23	1	2.2	0.5	0.4	57.5*
CCSc1nnc([C@H](Cc2c[nH]c3ccccc23)NC(=O)OC(C)(C)C)o1	0.7	-0.4	28.3	0.8	18.0
CN(CC(=O)Nc1ccc(F)c(F)c1)S(=O)(=O)c1cccc2nsnc12	0.6	14.5	38.7	0.3	70.0*
OC(Cn1cncn1)(c1ccccc1)c1ccccc1	0.5	5.2	51.0*	0.2	76.3*
Cn1cnnc1SCC(=O)c1ccc(OC(F)F)cc1	0.7	-6.1	27.3	1.2	-18.3

Screening data (PubChem BioAssay)
